According to PubChem BioAssay (EPA / NIEHS):
Records with an inconclusive call do not appear. Active and inactive are the calls of the source. The calls were made as follows, unless noted: active = hit-call score of the fitted dose curve at least 0.9, where 1 is the maximum; inactive = score below 0.9.

How the values were obtained:
[1] = tested on: Brachyury (BRA) Protein Expression, Deisenroth Lab, TBXT (gene 6862); assay: CCTE_Deisenroth_DEVTOX-GLR_legacy_Bra: (Legacy) CCTE's DevTox GLR-Endo Assay Evaluation of Brachyury (BRA) Protein Expression, Deisenroth Lab (AID 2284329)
Outline: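 Human pluripotent RUES2-GLR line was exposed twice during 48 h differentiation to a 10-point series, 1 nM - 200 uM. Fraction of Bra-positive cells was scored by imaging against pluripotent baseline and fitted after 0.2% DMSO subtraction.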

[2] = CCTE_Deisenroth_DEVTOX-GLR_legacy_CellCount: (Legacy) Viability Assessment in CCTE's DevTox GLR-Endo Assay, Deisenroth Lab (AID 2284331); conditions: actives raise or lower the signal
Outline: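 RUES2-GLR human pluripotent cells were seeded 24 h, then differentiated 48 h with two compound doses at 24 h intervals (10-point, 1 nM - 200 uM). Fixed nuclei were imaged and counted; bidirectional fitting versus 0.2% DMSO.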

[3] = tested on: SRY-box transcription factor 2 (SOX2) Protein Expression, Deisenroth Lab, SOX2 (gene 6657); assay: CCTE_Deisenroth_DEVTOX-GLR_legacy_Sox2: (Legacy) CCTE's DevTox GLR-Endo Assay Evaluation of SRY-box transcription factor 2 (SOX2) Protein Expression, Deisenroth Lab (AID 2284346)
Outline: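 hPSC RUES2-GLR, 384-well; 24 h seed → 48 h endoderm differentiation, 2 doses q24h, 1 nM–200 uM. Fix, nuclear dye, 5 fields/well. Sox2+ cells/cell count; cell positive if >5x BMAD over endoderm ctrl; gain direction vs DMSO.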

[4] = tested on: SRY-box transcription factor 2 (SOX2) Protein Expression, Deisenroth Lab, SOX2 (gene 6657); assay: CCTE_Deisenroth_DEVTOX-GLR_Endo_SOX2: CCTE's DevTox GLR-Endo Assay Evaluation of SRY-box transcription factor 2 (SOX2) Protein Expression, Deisenroth Lab (AID 2284412; active = hit-call score of the fitted dose curve at least 0.9, where 1 is the maximum)
Outline: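 RUES2-GLR human pluripotent cells were seeded 24 h, then differentiated 48 h with two chemical exposures 24 h apart. Cells were fixed, nuclei stained and imaged by high-content microscopy. Endpoint is %SOX2+ cells over cell count, minus 0.2% DMSO control; 10-point series 1 nM–200 uM.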

[5] = tested on: SRY-box transcription factor 17 (SOX17) Protein Expression, Deisenroth Lab, SOX17 (gene 64321); assay: CCTE_Deisenroth_DEVTOX-GLR_Endo_SOX17: CCTE's DevTox GLR-Endo Assay Evaluation of SRY-box transcription factor 17 (SOX17) Protein Expression, Deisenroth Lab (AID 2284413)
Outline: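 Seed RUES2-GLR cells 24 h; start endoderm differentiation; dose at 0 and 24 h (1 nM - 200 uM, 10 points); fix at 48 h, stain nuclei, image 5 fields/well; compute SOX17+/total cells vs 0.2% DMSO.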

[6] = tested on: Brachyury (BRA) Protein Expression, TBXT (gene 6862); assay: CCTE_Deisenroth_DEVTOX-GLR_Endo_BRA: CCTE's DevTox GLR-Endo Assay Evaluation of Brachyury (BRA) Protein Expression, Deisenroth Lab (AID 2284417)
Outline: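 Endpoint is the fraction of BRA reporter-positive cells over total nuclei, corrected by subtracting the 0.2% DMSO value. Chemicals (1 nM - 200 uM, 10 points) were dosed twice during 48 h differentiation of RUES2-GLR cells, read by imaging.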

[7] = CCTE_Deisenroth_DEVTOX-GLR_Endo_CellCount: Viability Assessment in CCTE's DevTox GLR-Endo Assay, Deisenroth Lab (AID 2284420)
Outline: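 Measured 48 h after dosing: fluorescent nuclei counted by imaging in human RUES2-GLR cells under defined differentiation media, tested at 1 nM - 200 uM. Values are percent cell-count change relative to 0.2% DMSO.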

[8] = tested on: SRY-box transcription factor 17 (SOX17) Protein Expression, Deisenroth Lab, SOX17 (gene 64321); assay: CCTE_Deisenroth_DEVTOX-GLR_Pluri_SOX17: CCTE's DevTox GLR-Pluri Assay Evaluation of SRY-box transcription factor 17 (SOX17) Protein Expression, Deisenroth Lab (AID 2284427; active = hit-call score of the fitted dose curve at least 0.9, where 1 is the maximum)
Outline: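 Using an inducible fluorescent SOX17 reporter in human pluripotent RUES2-GLR cells, compounds (1 nM - 200 uM) were given twice over 48 h differentiation. Percent SOX17+ cells minus DMSO control came from high-content image analysis.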

[9] = tested on: SRY-box transcription factor 2 (SOX2) Protein Expression, Deisenroth Lab, SOX2 (gene 6657); assay: CCTE_Deisenroth_DEVTOX-GLR_Pluri_SOX2: CCTE's DevTox GLR-Pluri Assay Evaluation of SRY-box transcription factor 2 (SOX2) Protein Expression, Deisenroth Lab (AID 2284428)
Outline: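 Percent SOX2+ RUES2-GLR cells, determined by fluorescence microscopy after 48 h and two 24-h-interval chemical exposures spanning 1 nM–200 uM, served as the endpoint. Values are expressed relative to 0.2% DMSO; total cell counts assessed viability.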

[10] = tested on: Brachyury (BRA) Protein Expression, Deisenroth Lab, TBXT (gene 6862); assay: CCTE_Deisenroth_DEVTOX-GLR_Pluri_BRA: CCTE's DevTox GLR-Pluri Assay Evaluation of Brachyury (BRA) Protein Expression, Deisenroth Lab (AID 2284429; active = hit-call score of the fitted dose curve at least 0.9, where 1 is the maximum)
Outline: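 An inducible fluorescent BRA reporter in RUES2-GLR cells tracks mesoderm differentiation. Compounds (10 concentrations, 1 nM - 200 uM) are dosed twice within a 48-h differentiation. The endpoint subtracts the 0.2% DMSO control from percent BRA+ cells.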

[11] = CCTE_Deisenroth_DEVTOX-GLR_Pluri_CellCount: Viability Assessment in CCTE's DevTox GLR-Pluri Assay Evaluation of Total Cell Counts, Deisenroth Lab (AID 2284430)
Outline: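 RUES2-GLR human pluripotent cells, seeded 24 h, then differentiated 48 h with two chemical exposures 24 h apart; 10-point series 1 nM - 200 uM. Fixed, nuclear-stained, imaged (5 fields/well); nuclei count as % change vs 0.2% DMSO.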

Measured: AC50

COc1ccc2[nH]c([S@@](=O)Cc3ncc(C)c(OC)c3C)nc2c1
active: [1] 67.9 µM | [2] 48.1 µM | [3] 56.1 µM | [4] 83.8 µM | [5] 33.8 µM | [6] 70.6 µM | [7] 47.9 µM | [8] 54 µM | [9] 66.6 µM | [10] 46.4 µM | [11] 31.3 µM
